Source: PubChem
HCV NS3h FP – HCV NS3 helicase inhibitors, primary screen, biochemical, fluorescence polarization, ChemBridge library; Hepatitis C virus NS3 helicase; NS3h Cy5-dT15 DNA binding; inhibition, % at 100 µM; 16,000 tested, 1.6% active; AID 687043, 2013;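 active means inhibition above the average over every tested compound plus 3 SD, cut at about 40% in these data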
Cy5 interf NS3h – Cy5 fluorescence quenchers or enhancers, artefact control for HCV NS3 helicase inhibitor project, biochemical, ChemBridge library, Cy5 readout | fluorescence interference ratio at 100 µM | 16,000 tested, 6% active | Cy5-dT15 DNA with NS3h, fluorescence interference; actives lie on both sides; signal over control mean, under 1 quenches;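 active means compound fluorescence over control fluorescence at most 0.8, a quencher, or at least a set upper limit, an enhancer; inactive means ratio between 0.8 and the set upper limit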
Numbers without * were called inactive. Most compounds without a hit are left out; they make up all but 6.8% or so of the library.

SMILES | HCV NS3h FP | Cy5 interf NS3h
COc1ccc(CCN2C(=O)/C(=C\c3cccc([N+](=O)[O-])c3)SC2=S)cc1OC | -2 | 1
CCOc1ccc(/C=C2\C(=O)NC(=O)N(c3cccc(Br)c3)C2=O)cc1Cl | 13 | 1.2*
C=CCOc1ccc(/C=C2\SC(=S)N(c3cccc(C(F)(F)F)c3)C2=O)cc1OC | 6 | 1.1
COc1ccc(N(CC(=O)NCCc2ccc(OC)c(OC)c2)S(=O)(=O)c2ccc(OC)c(OC)c2)cc1 | 24 | 1.2*
Cc1ccc(C2=C/C(=C\c3ccc(-c4ccccc4C(=O)O)o3)C(=O)O2)cc1 | 24 | 0.79*
COc1cc([N+](=O)[O-])ccc1-c1ccc(/C=C2\C(=O)NC(=S)N(c3ccc(Cl)cc3)C2=O)o1 | 17 | 1
NNC(=O)c1ccc(-n2c(-c3ccccc3)ccc2-c2ccccc2)cc1 | -2 | 1
C=CCNC(=O)COc1cccc(C)c1 | 3 | 1
O=C(NCc1cccs1)c1cc2n(n1)C(C(F)(F)F)CC(c1cccs1)N2 (stereo unspecified) | 8 | 1
CC1C(C(=O)N(C=O)c2ccccc2)C2C=CC1C21CC1 (stereo unspecified) | 4 | 0.96
Cc1ccc(C(=O)N/C(=C/c2cccnc2)c2nc3ccccc3[nH]2)cc1 | -8 | 0.8*
O=C(N/N=C\c1cccc(Br)c1)C(Oc1ccccc1)Oc1ccccc1 | 9 | 0.78*
COc1cc(OC)c(OC)cc1CN1CCN(S(C)(=O)=O)CC1 | -16 | 1
CC1CCN(C(=O)c2ccc(I)cc2)CC1 | 5 | 0.99
COc1cc(/C=C2/SC(=S)NC2=O)ccc1OS(=O)(=O)c1ccccc1[N+](=O)[O-] | 5 | 1.3*
COc1ccc(OC)c(C2NC(=O)NC3=Nc4ccccc4NC(c4ccccc4)=C32)c1 (stereo unspecified) | 3 | 1.1
C=CCN1C(=O)c2ccccc2C1(O)c1ccc(OC)cc1 (stereo unspecified) | 9 | 0.74*
COc1ccc(N2C(=O)c3ccccc3NC2c2cccc(F)c2)cc1 (stereo unspecified) | 6 | 1
O=C(COc1ccccc1[N+](=O)[O-])Nc1ccc2oc(-c3cccc(Cl)c3)nc2c1 | -19 | 1.1
O=C(CN(c1cccc([N+](=O)[O-])c1)S(=O)(=O)c1ccccc1)NCCSc1ccc(Cl)cc1 | 24 | 0.72*
Cc1c(NC(=O)COc2ccc3ccccc3c2)cccc1[N+](=O)[O-] | 12 | 0.86
O=C(Nc1cccc(Cl)c1)c1cc2nc(-c3ccc4c(c3)OCO4)cc(C(F)(F)F)n2n1 | -10 | 0.67*
O=C(Nc1ccc(F)c([N+](=O)[O-])c1)c1ccc2c(c1)OCCO2 | 22 | 0.87
COc1cc(/C=c2\sc3nc4ccccc4n3c2=O)cc(I)c1OCCOc1cccc(C)c1 | -4 | 0.95
CC(=O)Nc1cc(-c2ccccc2)nn1Cc1ccccc1 | 0 | 1
SMILES | HCV NS3h FP | Cy5 interf NS3h
CCN(CC)c1ccc(NC(=O)c2ccc(Br)cc2)cc1 | 8 | 1
Cc1ccc(C2CC(C(F)(F)F)n3ncc(C(=O)N4CCSCC4)c3N2)cc1 (stereo unspecified) | 15 | 0.49*
COc1cc(/C=C2\SC(=S)N(c3ccc([N+](=O)[O-])cc3)C2=O)ccc1OC(=O)C12CC3CC(CC(C3)C1)C2 | 7 | 1.1
CCOc1ccc(NC(=S)NC(=O)c2ccc(OC)cc2)c([N+](=O)[O-])c1 | 8 | 1
CCN1/C(=C/C=Nc2ccccc2)Oc2ccccc21 | 3 | 0.89
Cc1ccc(C(=O)O)cc1N1C(=O)C2C3C=CC(C3)C2C1=O (stereo unspecified) | -3 | 1.1
O=C(c1ccccc1)N1CCN=C1c1ccccc1 | -8 | 0.88
COc1ccc(N(CC(=O)NCc2ccccc2)S(=O)(=O)c2ccc(C)cc2)c(OC)c1 | 7 | 1
O=C(Cc1ccc(Cl)cc1)Nc1ccc(Cl)cn1 | 10 | 0.87
O=C1c2ccc(-c3nc4ccccc4c(=O)o3)cc2C(=O)N1c1c[nH]c(=O)[nH]c1=O | 41* | 1
COc1ccc(C(CC(=O)c2ccccc2)S(=O)(=O)c2ccc(C)cc2)cc1 (stereo unspecified) | 14 | 0.64*
CCOc1ccc(C2C(=C(O)c3ccc(Cl)cc3)C(=O)C(=O)N2CCCn2ccnc2)cc1 (stereo unspecified) | 2 | 1
Cc1ccccc1C(=O)Nc1ccc(-c2cnc(-c3ccc(NC(=O)c4ccccc4C)cc3)nc2)cc1 | 18 | 0.75*
CCOC(=O)c1ccccc1NC(=O)CN(c1ccc(OC)cc1)S(C)(=O)=O | 15 | 1
Cc1ccc(S(=O)(=O)NCCOc2ccccc2Cl)cc1[N+](=O)[O-] | 5 | 0.79*
Cc1ccc(/C=C2/C=C(c3ccccc3)OC2=O)cc1 | 5 | 0.95
Cc1ccc(N2C3=[N+](CCCCC3)CC2(O)c2cccc([N+](=O)[O-])c2)cc1 (stereo unspecified) | 5 | 1
CC(=O)Nc1cc(-c2nc3ccccc3s2)ccc1Cl | 8 | 0.74*
Cc1cc(Cl)c2cc(C(=O)O)ccc2n1 | 2 | 0.99
